# Experimental data from PubChem BioAssay (NCATS).
# “And” between values parts separate entries of the source, which are not always exact repeats. Identical values can stand only once. Records with an inconclusive call do not appear. Where a call stands in place of a potency, no number is given. The source made the active and inactive calls. Unless noted, the call rests on the fitted dose curve; in most records, active means well fitted curve in the direction sought with a large enough effect; inconclusive means small, poorly fitted or top-dose-only effect, or another doubt; inactive means no such curve, though single readings can be large; an effect the other way counts as inactive or inconclusive.
# How the values were obtained:
# [1] = target: Single-stranded DNA cytosine deaminase (Homo sapiens) (UniProt Q9GZX7); experiment: Validation qHTS assay for inhibitors of Activation Induced Cytidine Deaminase (AID): AID signal (AID 1347429)
# In short: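 FRET deamination assay: 1 uM AID (4/3x stock) with UDG, compound up to 114 uM, then 250 nM DJC20/DJC23 substrate (4x stock) for 4 hr at room temperature. NaOH added, 30 min; fluorescence read 540/590 nm.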
# [2] = Primary qHTS for inhibitors of La Crosse Virus (LACV) - induced cell death in SH-SY5Y cells (AID 1508616);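 further: top concentration of the series differs between compounds; higher means more rescue of cells from virus-induced death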
# In short: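 SH-SY5Y cells (6000/well) plated 24 h, then given compounds by pin transfer and LACV at 0.01 MOI for 6 days at 37C. Viability measured by ATPLite luminescence, normalized to infected DMSO and uninfected DMSO.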
# [3] = target: Calcium and integrin-binding protein 1 (Homo sapiens) (UniProt Q99828); experiment: Validation qHTS for Identification of Calcium Integrin Binding protein 1 (CIB1) Competitor (AID 1508618); further: potency means the concentration at half of the fitted maximal effect
# In short: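 CIB1-GST (1 uM final) incubated 15 min at room temperature with compounds (up to 114 uM), then FITC-labelled alphaIIb peptide (100 nM) added. FP read (Ex 480/Em 540) after 15 min, pH 7.4 buffer containing 5 mM CaCl2.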
# [4] = target: Calcium and integrin-binding protein 1 (Homo sapiens) (UniProt Q99828); experiment: Primary qHTS for Identification of Calcium Integrin Binding Protein 1 (CIB1) Competitor (AID 1508620); further: potency means the concentration at half of the fitted maximal effect
# In short: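 Fluorescence polarization competition: CIB1-GST (1 uM final) preincubated with compound 15 min at room temperature, then FITC-labeled alphaIIb peptide (100 nM final) added for another 15 min. Polarization read at Ex 480/Em 540.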
# [5] = Primary qHTS for small molecule stabilizers of the endoplasmic reticulum resident proteome: Secreted ER Calcium Modulated Protein (SERCaMP) assay (AID 1508630)
# In short: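 GLuc-SERCaMP-expressing SH-SY5Y cells, pretreated 16 h with compound, are challenged with thapsigargin to empty ER calcium stores; after 4 h, coelenterazine is added directly to the medium and luminescence is imaged.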
# [6] = A High-Content qHTS Against Drug Library for the Identification of Small Molecules that Inhibit DYT1 Early Onset Primary Dystonia-Associated Cell Pathology (AID 1645839; calls by dose curve; further: series mostly up to about 46 µM)
# In short: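 Readout: %pathology, the punctate EGFP-TorsinA distribution from imaging, as the primary channel and cell count as the toxicity counterscreen. HEK293 Flp-In cells expressing delE TorsinA were induced with tetracycline and treated with compound for 48 h.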
# [7] = target: Cytochrome P450 2C9 (Homo sapiens) (UniProt P11712); experiment: Cytochrome P450 family 2 subfamily C member 9 (CYP2C9) small molecule antagonists: luciferase biochemical (cell-free) qHTS assay (AID 1645842; active means well fitted curve in the direction sought with a large enough effect in the repeat runs; an effect the other way counts as inactive or inconclusive; further: nearly all actives have a fitted effect of over 55% in size; further: potency means the concentration at half of the fitted maximal effect)
# In short: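 Luminescence, after 20 min with luciferin detection reagent, reflected CYP2C9 turnover during a 1 h NADPH-driven reaction at 37C. Enzyme-substrate mix contained 0.4% bovine serum albumin and was preincubated with compound 10 min at room temperature.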
# Papain (Carica papaya) = Papain (Carica papaya) (UniProt P00784); experiment: Primary qHTS assay for inhibitors of the protease papain (AID 1645873);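 further: papain turnover of Z-FR-AMC read as the AMC fluorescence gain over 10 min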; further: potency means the concentration at half of the fitted maximal effect
# [8] = Primary qHTS for inhibitors of nuclear receptor binding SET domain protein 2 (NSD2) in an isogenic RCH-ACV NSD2 p.E1099K mutant (9B) (AID 1645876); further: nearly all actives have a fitted effect of over 70% in size; further: potency means the concentration at half of the fitted maximal effect
# [9] = Primary qHTS for inhibitors of nuclear receptor binding SET domain protein 2 (NSD2) in an RCH-ACV wild type WT cells (2C) (AID 1645877); further: nearly all actives have a fitted effect of over 70% in size; further: potency means the concentration at half of the fitted maximal effect
# [10] = Confirmatory qHTS for small molecule stabilizers of the endoplasmic reticulum resident proteome: Secreted ER Calcium Modulated Protein (SERCaMP) assay (AID 1508628); further: nearly all actives have a fitted effect of over 40% in size; further: potency means the concentration at half of the fitted maximal effect
# In short: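 SH-SY5Y cells stably expressing GLuc-SERCaMP, treated 16 h with compound (primary 1.53, 7.67, 38.3 uM; confirmation 11 concentrations, up to 76.6 uM), then 100 nM thapsigargin for 4 h. Secreted Gaussia luciferase in medium read by coelenterazine luminescence.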
# [11] = target: Cytochrome P450 2D6 (Homo sapiens) (UniProt P10635); experiment: Cytochrome P450 family 2 subfamily D member 6 (CYP2D6) small molecule antagonists: luciferase biochemical (cell-free) qHTS assay (AID 1645840; active means well fitted curve in the direction sought with a large enough effect in the repeat runs; an effect the other way counts as inactive or inconclusive; further: series mostly up to about 57 µM; nearly all actives have a fitted effect of over 55% in size)
# In short: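 P450-Glo luminescent screen: recombinant CYP2D6 enzyme–proluciferin substrate mix preincubated with compound 10 min at room temperature, then NADPH regeneration added for 1 h at room temperature. Detection reagent added for 20 min; luciferin light read as relative luminescence units.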
# [12] = Counterscreen qHTS for small molecule stabilizers of the endoplasmic reticulum resident proteome: GLuc-NoTag assay (AID 1508627); further: potency means the concentration at half of the fitted maximal effect
# In short: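 SH-SY5Y cells stably expressing constitutively secreted GLuc (no SERCaMP tag) were pre-incubated 5 h, treated with compound for 19 h, then 100 nM thapsigargin for 4 h at 37C; medium GLuc read by coelenterazine luminescence.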
# [13] = target: Rap guanine nucleotide exchange factor 3 (Homo sapiens) (UniProt O95398); experiment: Confirmatory qHTS for antagonist of cAMP-regulated guanine nucleotide exchange factor 3 (EPAC1) (AID 1645880); further: nearly all actives have a fitted effect of over 55% in size
# In short: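 Nucleotide exchange uses 100 nM EPAC1, 250 nM RAP1B-BODIPY-GDP and 50 uM GDP, with compounds in a concentration-titration series. After 5 min at room temperature, fluorescence (480 nm ex/540 nm em) is read every 5 min for 30 min. Data are normalized to control ATA and DMSO.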
# [14] = target: Rap guanine nucleotide exchange factor 4 (Homo sapiens) (UniProt Q8WZA2); experiment: Confirmatory qHTS for agonist of cAMP-regulated guanine nucleotide exchange factor 4 (EPAC2) (AID 1645884);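 further: nucleotide exchange releases bodipy-GDP from Rap1 and this lowers its fluorescence; nearly all actives have a fitted effect of over 65% in size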
# Rap guanine nucleotide exchange factor 4 (Homo sapiens), sequence (Q8WZA2 whole entry, looked up): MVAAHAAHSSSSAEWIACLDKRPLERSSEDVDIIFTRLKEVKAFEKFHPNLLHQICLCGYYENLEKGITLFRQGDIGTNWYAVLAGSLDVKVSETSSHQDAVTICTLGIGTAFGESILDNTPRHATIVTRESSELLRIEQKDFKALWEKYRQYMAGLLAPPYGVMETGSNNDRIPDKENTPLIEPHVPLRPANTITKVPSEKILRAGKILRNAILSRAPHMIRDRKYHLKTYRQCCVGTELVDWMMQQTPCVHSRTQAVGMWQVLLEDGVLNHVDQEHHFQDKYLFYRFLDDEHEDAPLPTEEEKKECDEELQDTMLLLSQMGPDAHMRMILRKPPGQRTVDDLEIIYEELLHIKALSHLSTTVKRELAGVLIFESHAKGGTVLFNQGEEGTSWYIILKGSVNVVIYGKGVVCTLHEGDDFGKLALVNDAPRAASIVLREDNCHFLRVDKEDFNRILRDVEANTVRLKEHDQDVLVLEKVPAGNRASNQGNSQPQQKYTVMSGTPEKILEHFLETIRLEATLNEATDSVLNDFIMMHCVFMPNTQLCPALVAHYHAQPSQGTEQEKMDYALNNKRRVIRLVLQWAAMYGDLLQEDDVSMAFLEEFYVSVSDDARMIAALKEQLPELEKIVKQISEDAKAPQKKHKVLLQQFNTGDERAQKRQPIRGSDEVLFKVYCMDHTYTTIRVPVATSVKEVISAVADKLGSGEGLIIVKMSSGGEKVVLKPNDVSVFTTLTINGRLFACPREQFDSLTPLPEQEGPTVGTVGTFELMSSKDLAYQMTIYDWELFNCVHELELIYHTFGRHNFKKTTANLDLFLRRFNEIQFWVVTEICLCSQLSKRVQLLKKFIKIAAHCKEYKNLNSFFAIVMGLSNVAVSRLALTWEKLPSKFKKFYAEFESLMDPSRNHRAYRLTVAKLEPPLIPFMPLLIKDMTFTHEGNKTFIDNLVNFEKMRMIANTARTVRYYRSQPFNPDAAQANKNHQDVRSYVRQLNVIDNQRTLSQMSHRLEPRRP
# Papain (Carica papaya), sequence (P00784 whole entry, looked up, the tested form may be a part): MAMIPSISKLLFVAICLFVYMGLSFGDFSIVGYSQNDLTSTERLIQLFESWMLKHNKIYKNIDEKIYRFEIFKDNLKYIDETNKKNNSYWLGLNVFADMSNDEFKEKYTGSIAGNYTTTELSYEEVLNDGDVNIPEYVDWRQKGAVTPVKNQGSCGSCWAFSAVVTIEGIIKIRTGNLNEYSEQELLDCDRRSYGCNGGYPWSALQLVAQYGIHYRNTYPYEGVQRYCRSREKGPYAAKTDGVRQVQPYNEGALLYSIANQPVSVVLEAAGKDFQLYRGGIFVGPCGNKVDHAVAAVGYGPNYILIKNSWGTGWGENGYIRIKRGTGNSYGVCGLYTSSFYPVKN
# Cytochrome P450 2D6 (Homo sapiens), sequence (P10635 whole entry, looked up): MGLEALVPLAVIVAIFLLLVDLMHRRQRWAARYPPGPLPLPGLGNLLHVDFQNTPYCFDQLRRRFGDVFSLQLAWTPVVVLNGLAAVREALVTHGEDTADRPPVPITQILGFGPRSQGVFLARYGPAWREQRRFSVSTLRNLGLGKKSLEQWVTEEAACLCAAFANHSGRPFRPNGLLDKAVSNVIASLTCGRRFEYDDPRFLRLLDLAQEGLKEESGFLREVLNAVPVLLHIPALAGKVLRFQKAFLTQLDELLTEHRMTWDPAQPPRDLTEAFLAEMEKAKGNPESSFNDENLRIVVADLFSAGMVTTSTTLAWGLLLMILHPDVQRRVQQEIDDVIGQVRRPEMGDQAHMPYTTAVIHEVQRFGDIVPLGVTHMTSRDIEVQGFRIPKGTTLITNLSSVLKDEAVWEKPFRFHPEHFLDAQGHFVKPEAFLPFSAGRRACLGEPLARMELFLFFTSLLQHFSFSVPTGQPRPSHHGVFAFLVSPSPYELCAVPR
# Cytochrome P450 2C9 (Homo sapiens), sequence (P11712 whole entry, looked up): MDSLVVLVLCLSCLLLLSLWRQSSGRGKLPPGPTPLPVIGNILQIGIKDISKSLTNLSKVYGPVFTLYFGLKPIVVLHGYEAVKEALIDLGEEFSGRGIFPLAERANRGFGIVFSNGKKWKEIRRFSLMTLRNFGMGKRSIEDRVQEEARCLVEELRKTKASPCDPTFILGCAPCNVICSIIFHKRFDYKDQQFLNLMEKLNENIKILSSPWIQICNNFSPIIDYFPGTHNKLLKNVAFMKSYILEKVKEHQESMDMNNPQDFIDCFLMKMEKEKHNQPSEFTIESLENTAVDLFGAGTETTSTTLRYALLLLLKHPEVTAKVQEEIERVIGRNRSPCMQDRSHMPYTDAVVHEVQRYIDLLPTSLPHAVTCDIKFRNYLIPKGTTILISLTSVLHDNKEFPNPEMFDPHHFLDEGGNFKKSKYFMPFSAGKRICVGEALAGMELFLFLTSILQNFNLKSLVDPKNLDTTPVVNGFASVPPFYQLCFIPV
# Single-stranded DNA cytosine deaminase (Homo sapiens), sequence (Q9GZX7 whole entry, looked up): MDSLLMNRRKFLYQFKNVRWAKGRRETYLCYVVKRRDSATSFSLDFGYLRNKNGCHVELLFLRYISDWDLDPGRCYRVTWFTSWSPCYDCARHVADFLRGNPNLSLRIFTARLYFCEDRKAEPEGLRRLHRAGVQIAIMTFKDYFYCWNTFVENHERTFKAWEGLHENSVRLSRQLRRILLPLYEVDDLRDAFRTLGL
# Calcium and integrin-binding protein 1 (Homo sapiens), sequence (Q99828 whole entry, looked up): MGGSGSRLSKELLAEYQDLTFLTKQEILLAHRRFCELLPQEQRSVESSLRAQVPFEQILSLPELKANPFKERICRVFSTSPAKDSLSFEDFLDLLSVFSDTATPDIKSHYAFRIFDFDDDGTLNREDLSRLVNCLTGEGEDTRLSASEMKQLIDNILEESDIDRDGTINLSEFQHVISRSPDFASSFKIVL
# Rap guanine nucleotide exchange factor 3 (Homo sapiens), sequence (O95398 whole entry, looked up): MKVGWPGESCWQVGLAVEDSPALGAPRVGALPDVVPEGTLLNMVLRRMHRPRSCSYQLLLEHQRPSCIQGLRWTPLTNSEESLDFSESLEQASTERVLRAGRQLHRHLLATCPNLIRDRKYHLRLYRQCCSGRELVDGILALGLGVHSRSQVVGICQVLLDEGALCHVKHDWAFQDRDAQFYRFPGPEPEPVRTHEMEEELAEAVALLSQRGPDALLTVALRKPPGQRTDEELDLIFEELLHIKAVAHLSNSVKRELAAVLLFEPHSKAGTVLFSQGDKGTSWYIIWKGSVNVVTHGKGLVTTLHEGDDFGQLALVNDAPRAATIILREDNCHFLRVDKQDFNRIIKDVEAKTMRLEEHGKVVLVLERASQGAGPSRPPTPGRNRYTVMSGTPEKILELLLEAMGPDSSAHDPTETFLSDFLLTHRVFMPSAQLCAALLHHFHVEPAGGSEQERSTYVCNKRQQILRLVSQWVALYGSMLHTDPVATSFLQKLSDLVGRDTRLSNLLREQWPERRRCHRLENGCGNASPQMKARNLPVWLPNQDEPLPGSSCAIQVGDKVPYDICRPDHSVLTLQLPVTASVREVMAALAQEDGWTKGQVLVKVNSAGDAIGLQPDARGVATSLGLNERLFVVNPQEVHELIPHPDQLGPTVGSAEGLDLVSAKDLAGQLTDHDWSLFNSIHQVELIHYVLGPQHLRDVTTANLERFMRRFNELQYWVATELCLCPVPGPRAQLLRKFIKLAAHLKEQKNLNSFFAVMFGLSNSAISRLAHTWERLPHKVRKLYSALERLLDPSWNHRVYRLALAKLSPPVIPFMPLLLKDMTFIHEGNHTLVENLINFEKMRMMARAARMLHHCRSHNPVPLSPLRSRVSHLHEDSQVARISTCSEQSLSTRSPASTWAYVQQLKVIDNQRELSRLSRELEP
SMILES,Potency [1],Potency [2],Potency [3],Potency [4],Potency [5],Potency [6],Potency [7],Potency (Papain (Carica papaya)),Potency [8],Potency [9],Potency [10],Potency [11],Potency [12],outcome [13],Potency [14]
COc1ccc2[nH]cc(CCNC(C)=O)c2c1,inactive,inactive,inactive,inactive,inactive,inactive,inactive,inactive,inactive,inactive,,,,,
Cn1ccc2cc3c(cc21)CCN3C(=O)Nc1cccnc1,inactive,inactive,inactive,inactive,,,inactive,inactive,inactive,inactive,,,,,
COc1cc2c(c(OC)c1OC)-c1ccc(OC)c(=O)cc1[C@@H](NC(C)=O)CC2,inactive,inactive,inactive,inactive,,inactive,inactive,inactive,33.5 nM (active) and 33.2 nM (active),15 nM (active) and 26.3 nM (active),,,,,
CS(=O)(=O)CCNCc1ccc(-c2ccc3ncnc(Nc4ccc(OCc5cccc(F)c5)c(Cl)c4)c3c2)o1,,inactive,,inactive,inactive,,,,18.8 µM (active) and 9.16 µM (active) and 16.6 µM (active),11.9 µM (active) and 7.28 µM (active) and 16.6 µM (active),inactive,,,,
CN(C)C(=O)C(CCN1CCC(O)(c2ccc(Cl)cc2)CC1)(c1ccccc1)c1ccccc1,inactive,,inactive,inactive,,,,,,,,,,,
COc1cc2nc(N3CCN(C(=O)C4COc5ccccc5O4)CC3)nc(N)c2cc1OC (stereo unspecified),inactive,inactive,inactive,inactive,,,inactive,25.1 µM (active),,,,,,,
CCC1(c2ccccc2)C(=O)NCNC1=O,,inactive,inactive,inactive,,inactive,inactive,inactive,inactive,inactive,,inactive,,,
CC(C)(Oc1ccc(C2CC2(Cl)Cl)cc1)C(=O)O (stereo unspecified),inactive,inactive,inactive,inactive,,inactive,,inactive,inactive,inactive,,,,,
C[C@@H]1CC(=O)NN=C1c1ccc(NN=C(C#N)C#N)cc1,,inactive,,inactive,inactive,inactive,977 nM (active) and 692 nM (active),,9.44 µM (active) and 18.6 µM (active),11.9 µM (active) and 23.7 µM (active),15.8 µM (active),,14.1 µM (active) and 28.2 µM (active),,
CC[C@@]1(O)C(=O)OCc2c1cc1n(c2=O)Cc2cc3c(CN(C)C)c(O)ccc3nc2-1,,inactive,14.1 µM (active),28.2 µM (active) and 24.1 µM (active) and 31.6 µM (active),inactive,inactive,inactive,28.2 µM (active),16.8 nM (active) and 57.8 nM (active),10.6 nM (active) and 23 nM (active),,inactive,,inactive,inactive
COc1ccccc1OCC(O)CN1CCN(CC(=O)Nc2c(C)cccc2C)CC1 (stereo unspecified),inactive,inactive,inactive,inactive,,inactive,,inactive,inactive,inactive,,,,,
Nc1nc2c(ncn2COC(CO)CO)c(=O)[nH]1,,inactive,inactive,inactive,,inactive,inactive,inactive,inactive,inactive,,inactive,,,
CC1COc2c(N3CCN(C)CC3)c(F)cc3c(=O)c(C(=O)O)cn1c23 (stereo unspecified),,inactive,,,,inactive,inactive,,inactive,inactive,,inactive,,,
COc1cc2nc(N3CCN(C(=O)c4ccco4)CC3)nc(N)c2cc1OC,,inactive,inactive,inactive,,,inactive,,13 µM (active),13 µM (active),,inactive,,,
CC#C[C@]1(O)CC[C@H]2[C@@H]3CCC4=CC(=O)CCC4=C3[C@@H](c3ccc(N(C)C)cc3)C[C@@]21C,inactive,inactive,inactive,inactive,,,1.74 µM (active),inactive,23.5 µM (active),,,,,,
CC(=O)OCC(CCn1cnc2cnc(N)nc21)COC(C)=O,,inactive,inactive,inactive,inactive,inactive,inactive,inactive,inactive,inactive,,,,,
